Test results: PubChem BioAssay (NCATS)
Records with an inconclusive call do not appear. Values without a mark were called inactive. Calls of active or inactive are those of the source. Calls follow the shape of the dose curve; as a rule, active = well fitted curve in the direction sought with a large enough effect; inconclusive = small, poorly fitted or top-dose-only effect, or another doubt; inactive = no such curve, though single readings can be large; an effect the other way counts as inactive or inconclusive.

Target: Calcium and integrin-binding protein 1 (Homo sapiens) (UniProt Q99828)
Sequence (Q99828 whole entry, looked up): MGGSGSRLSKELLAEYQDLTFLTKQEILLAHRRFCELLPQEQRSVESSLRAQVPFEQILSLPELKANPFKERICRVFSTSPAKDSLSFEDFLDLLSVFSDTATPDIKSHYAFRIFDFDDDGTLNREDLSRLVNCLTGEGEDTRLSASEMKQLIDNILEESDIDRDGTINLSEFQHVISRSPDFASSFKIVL
Test: Primary qHTS for Identification of Calcium Integrin Binding Protein 1 (CIB1) Competitor (AID 1508620);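 also: GST tagged CIB1 binding a fluorescein labelled alphaIIb integrin peptide tracer; top concentration of the series differs between compounds; % is scaled to controls: 0 for no effect and ±100 for the full control effect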
Conditions: CIB1-GST / FITC-alphaIIb peptide fluorescence polarization; series mostly up to 57.7 µM; activity change, negative = inhibition: at the top concentration
Outline: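 CIB1-GST (1 uM final) and compound incubated 15 min at room temperature before adding FITC-alphaIIb peptide tracer (100 nM final). Competition for binding read by fluorescence polarization (ex 480, em 540) after another 15 min at room temperature.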

For `CCN1CCN(C(=O)Cc2ccc(Nc3ncc(F)c(Nc4ccc(C(=O)Nc5ccccc5Cl)cc4)n3)cc2)CC1`, which outcome is on record?
The outcome was “inactive”.

Which “activity change, negative = inhibition” value does the source give for `Cc1nc(-c2ccc(-c3ccc(C(=O)N4CCc5cc6c(cc54)C4(CCN(C)CC4)CO6)cc3)c(C)c2)no1` here?
The value was -5.07%.

With `CC(C)[C@]12O[C@@H]1[C@@H]1O[C@]13[C@]1(O[C@H]1C[C@@H]1C4=C(CC[C@@]13C)C(=O)OC4)[C@H]2O` as the compound, how does the “activity change, negative = inhibition” value read?
Its value is -8.26%.

With `C=CCON=C(C[C@H]1O[C@@H]2O[C@]3(C)CC[C@@H]4[C@H](C)CC[C@@H]([C@H]1C)[C@@]24OO3)[C@H]1O[C@@H]2O[C@]3(C)CC[C@H]4[C@H](C)CC[C@@H]([C@@H]1C)[C@@]24OO3` as the compound, how does the “activity change, negative = inhibition” value read?
The value was -3.06%.

Which “activity change, negative = inhibition” value does the source give for `CC(C)(O)C=CC(=O)[C@](C)(O)[C@H]1[C@H](O)C[C@]2(C)[C@@H]3CC=C4[C@@H](C=C(O)C(=O)C4(C)C)[C@]3(C)C(=O)C[C@@]12C` here?
Its value is -2.55%.

System: not listed separately
Test: Counterscreen qHTS for small molecule stabilizers of the endoplasmic reticulum resident proteome: GLuc-NoTag assay (AID 1508627);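 also: SH-SY5Y cells given compound then 100 nM thapsigargin to empty ER calcium; 0% = thapsigargin alone and -100% = DMSO vehicle control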
Conditions: Gaussia luciferase NoTag secretion counterscreen, luminescence, thapsigargin 100 nM for final 4 h; series mostly up to 76.4 µM; activity change, negative = inhibition: at the top concentration
Outline: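 Counterscreen line: SH-SY5Y-GLuc-NoTag cells, treated with compound 19 hr before a 4 hr, 100 nM thapsigargin calcium depletion. Secreted Gaussia luciferase in the medium was measured by luminescence after coelenterazine was added (0.07x final), with cells unlysed.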

For `Clc1ccc(C(c2ccc(Cl)cc2)n2cc[n+](CC(OCc3ccc(Cl)cc3Cl)c3ccc(Cl)cc3Cl)c2)cc1` (stereo not drawn), which “activity change, negative = inhibition” value is on record?
Its value is -59.9%.

Which “activity change, negative = inhibition” value does the source give for `C[C@H]1CCCC=CC2C[C@H](O)C[C@@H]2[C@H](O)C=CC(=O)O1` (stereo partly drawn) here?
The value was -51.6%.

With `CC=C(C)C(=O)O[C@H]1C(C)=C2[C@@H]3OC(=O)[C@@](C)(O)[C@@]3(O)[C@@H](OC(=O)CCC)C[C@](C)(OC(C)=O)[C@@H]2[C@@H]1OC(=O)CCCCCCC` as the compound, how does the “activity change, negative = inhibition” value read?
Its value is 16.5%.

With `CN1CCN(c2ccc([N+](=O)[O-])c3no[n+]([O-])c23)CC1` as the compound, how does the “activity change, negative = inhibition” value read?
Its value is 14.5%.

System: not listed separately
Test: Confirmatory qHTS for small molecule stabilizers of the endoplasmic reticulum resident proteome: Secreted ER Calcium Modulated Protein (SERCaMP) assay (AID 1508628);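 also: SH-SY5Y cells given compound 16 h then thapsigargin 100 nM for 4 h; % is scaled to controls: 0 for no effect and ±100 for the full control effect; nearly all actives have a fitted effect of over 40% in size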
Conditions: SERCaMP secreted luciferase ER calcium/proteostasis reporter; series mostly up to 76.3 µM; activity change, negative = decrease: at the top concentration
Outline: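 GLuc-SERCaMP-expressing SH-SY5Y cells, pretreated 16 h with compound, are challenged with thapsigargin to empty ER calcium stores; after 4 h, coelenterazine is added directly to the medium and luminescence is imaged.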

For `Clc1ccc(C(c2ccc(Cl)cc2)n2cc[n+](CC(OCc3ccc(Cl)cc3Cl)c3ccc(Cl)cc3Cl)c2)cc1` (stereo not drawn), which “activity change, negative = decrease” value is on record?
Its value is 54.6%.

Which “activity change, negative = decrease” value does the source give for `C[C@H]1CCCC=CC2C[C@H](O)C[C@@H]2[C@H](O)C=CC(=O)O1` (stereo partly drawn) here?
The value was -51.1%.

Which “activity change, negative = decrease” value does the source give for `CC=C(C)C(=O)O[C@H]1C(C)=C2[C@@H]3OC(=O)[C@@](C)(O)[C@@]3(O)[C@@H](OC(=O)CCC)C[C@](C)(OC(C)=O)[C@@H]2[C@@H]1OC(=O)CCCCCCC` here?
The value was 12.7%.

Which “activity change, negative = decrease” value does the source give for `CN1CCN(c2ccc([N+](=O)[O-])c3no[n+]([O-])c23)CC1` here?
Its value is -9.86%.
